# For some of these results: Entries with a potency or affinity are not part of this list.
# Experiments:
# Set-up in all cases: scale not given: direction of the effect not stated beside the values
# [1] = target: AMP-activated protein kinase, AMPK (Homo sapiens) (UniProt P54646+O43741+P54619+Q9UGJ0+Q9Y478+Q13131+Q9UGI9); experiment: AMP-dependent Kinase enzyme assay. An in vitro enzyme assay that detects ADP turnover that is directly proportional to AMPK activity. This uses naive AMPK that is activated during the assay with MK-8722; type: functional; conditions: 30 µM
# [2] = target: Protein translocase subunit SecA (Escherichia coli (strain K12)) (UniProt P10408); experiment: Assay to Identify E. coli SecA ATPase Inhibitors; type: functional; conditions: 30 µM
# [3] = target: T1, Ubiquitin-activating enzyme e1, putative (Leishmania donovani (strain BPK282A1)) (UniProt E9BSI1); experiment: Leishmania donovani Ubiquitin Activating Enzyme (LdE1); type: functional; conditions: 30 µM
# T1 sequence (whole entry): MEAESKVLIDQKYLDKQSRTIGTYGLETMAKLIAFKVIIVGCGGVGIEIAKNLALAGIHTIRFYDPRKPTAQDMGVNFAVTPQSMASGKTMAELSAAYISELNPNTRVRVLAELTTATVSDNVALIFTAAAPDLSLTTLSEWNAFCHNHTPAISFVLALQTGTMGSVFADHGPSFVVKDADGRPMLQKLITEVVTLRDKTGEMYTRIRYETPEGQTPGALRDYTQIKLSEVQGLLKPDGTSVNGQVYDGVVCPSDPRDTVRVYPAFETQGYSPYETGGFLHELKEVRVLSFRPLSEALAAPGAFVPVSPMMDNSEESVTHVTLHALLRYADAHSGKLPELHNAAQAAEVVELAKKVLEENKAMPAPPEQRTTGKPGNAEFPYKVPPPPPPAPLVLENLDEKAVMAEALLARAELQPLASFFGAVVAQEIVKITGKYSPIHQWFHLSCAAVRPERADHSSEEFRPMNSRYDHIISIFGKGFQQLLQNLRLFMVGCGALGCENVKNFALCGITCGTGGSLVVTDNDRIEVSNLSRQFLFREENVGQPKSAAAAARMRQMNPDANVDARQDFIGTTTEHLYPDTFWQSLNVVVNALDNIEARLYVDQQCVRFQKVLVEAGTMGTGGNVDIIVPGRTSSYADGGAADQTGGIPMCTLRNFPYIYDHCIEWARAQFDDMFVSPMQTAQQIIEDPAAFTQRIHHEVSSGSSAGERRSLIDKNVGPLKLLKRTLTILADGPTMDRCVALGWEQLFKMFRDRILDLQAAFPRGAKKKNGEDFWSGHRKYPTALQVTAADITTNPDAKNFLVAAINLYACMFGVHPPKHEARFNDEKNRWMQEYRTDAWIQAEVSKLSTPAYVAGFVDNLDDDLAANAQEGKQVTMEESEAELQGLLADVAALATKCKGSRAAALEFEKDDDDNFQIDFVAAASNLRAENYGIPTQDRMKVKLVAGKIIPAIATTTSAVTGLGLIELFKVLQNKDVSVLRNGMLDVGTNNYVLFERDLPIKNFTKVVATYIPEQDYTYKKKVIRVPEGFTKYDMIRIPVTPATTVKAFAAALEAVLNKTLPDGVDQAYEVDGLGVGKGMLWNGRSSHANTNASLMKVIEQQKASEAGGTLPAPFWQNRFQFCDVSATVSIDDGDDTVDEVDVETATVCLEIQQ
# [4] = target: Sialic acid-binding Ig-like lectin 9 (Homo sapiens) (UniProt Q9Y336); experiment: Hs-Siglec9 ALPHAscreen SOP 20170721; conditions: 10 µM
# [5] = system: Trypanosoma cruzi; experiment: Trypanosoma cruzi phosphomannomutase and mannose-1-phosphate guanylyltransferase assay; type: functional; conditions: 10 µM
# [6] = target: T2, Arginase-2, mitochondrial (Homo sapiens) (UniProt P78540); experiment: in vitro enzyme assay to detect the production of urea directly proportional to the activity of Arginase II; type: functional; conditions: 33.3 µM; note: in the data most compounds retested in dose-response had high values
# T2 sequence (whole entry): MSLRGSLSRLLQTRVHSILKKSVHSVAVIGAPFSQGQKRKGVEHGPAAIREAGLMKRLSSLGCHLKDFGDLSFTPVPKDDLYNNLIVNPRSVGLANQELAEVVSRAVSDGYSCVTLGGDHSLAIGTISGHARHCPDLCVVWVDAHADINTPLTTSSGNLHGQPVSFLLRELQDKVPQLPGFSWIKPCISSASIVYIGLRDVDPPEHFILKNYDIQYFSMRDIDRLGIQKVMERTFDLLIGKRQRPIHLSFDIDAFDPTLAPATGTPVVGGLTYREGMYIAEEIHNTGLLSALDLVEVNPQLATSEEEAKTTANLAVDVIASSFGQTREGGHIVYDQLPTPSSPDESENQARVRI
# [7] = target: T3, Proteasome subunit beta (Trypanosoma cruzi) (UniProt O96673); experiment: Trypanosoma cruzi proteasome chymotrypsin-like activity (TcProtChymo) assay.; note: in the data most compounds retested in dose-response had high values; type: functional; conditions: 9.37 µM
# T3 sequence (whole entry): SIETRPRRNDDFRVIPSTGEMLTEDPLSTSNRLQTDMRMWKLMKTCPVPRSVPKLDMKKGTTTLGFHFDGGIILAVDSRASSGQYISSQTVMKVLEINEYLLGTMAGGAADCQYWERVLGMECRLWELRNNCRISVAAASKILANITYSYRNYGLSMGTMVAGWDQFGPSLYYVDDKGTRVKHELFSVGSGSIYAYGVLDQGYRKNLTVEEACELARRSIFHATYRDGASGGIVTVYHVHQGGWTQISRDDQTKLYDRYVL
# [8] = organism: Homo sapiens; experiment: To identify inhibition of the IFN signalling (Jak-Stat) pathway via expression of an eGFP reporter gene under the control of an IFN-stimulated response element (ISRE) containing MxA promoter.; type: functional; conditions: 30 µM
# [9] = target: T4, Tyrosyl-tRNA synthetase, putative (Trypanosoma cruzi (strain CL Brener)) (UniProt Q4DSP6); experiment: Trypanosoma cruzi tyrosyl tRNA synthetase (TcYRS) _High Tyrosine SOP; type: functional; conditions: 30 µM; note: in the data most compounds retested in dose-response had high values
# T4 sequence (whole entry): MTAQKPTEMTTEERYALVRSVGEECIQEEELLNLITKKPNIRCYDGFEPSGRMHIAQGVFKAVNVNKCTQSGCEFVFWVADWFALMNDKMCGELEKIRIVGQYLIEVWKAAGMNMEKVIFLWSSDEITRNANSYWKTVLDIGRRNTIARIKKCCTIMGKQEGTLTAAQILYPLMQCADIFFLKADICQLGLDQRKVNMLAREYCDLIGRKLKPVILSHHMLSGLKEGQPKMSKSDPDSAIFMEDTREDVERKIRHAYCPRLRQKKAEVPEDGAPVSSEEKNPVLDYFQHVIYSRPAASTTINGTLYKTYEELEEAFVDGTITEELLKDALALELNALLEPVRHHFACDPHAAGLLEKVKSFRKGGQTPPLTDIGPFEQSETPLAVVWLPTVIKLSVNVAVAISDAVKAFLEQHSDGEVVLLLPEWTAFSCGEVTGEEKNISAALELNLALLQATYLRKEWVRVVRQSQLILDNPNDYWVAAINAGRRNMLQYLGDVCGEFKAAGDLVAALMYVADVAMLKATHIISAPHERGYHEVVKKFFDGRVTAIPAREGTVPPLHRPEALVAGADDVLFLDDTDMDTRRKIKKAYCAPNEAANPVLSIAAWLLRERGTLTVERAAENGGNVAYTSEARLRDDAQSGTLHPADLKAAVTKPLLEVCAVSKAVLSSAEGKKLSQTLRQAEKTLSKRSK
# [10] = target: T4, Tyrosyl-tRNA synthetase, putative (Trypanosoma cruzi (strain CL Brener)); experiment: Trypanosoma cruzi tyrosyl tRNA synthetase (TcYRS) SOP; type: functional; conditions: 30 µM
# [11] = target: Chromo domain-containing protein 1 (Saccharomyces cerevisiae (strain ATCC 204508 / S288c) (Baker's yeast)) (UniProt P32657); experiment: ScCHD-1 Enzyme Inhibition Assay; type: functional; conditions: 30 µM; note: in the data most compounds retested in dose-response had high values
# Sequence of Chromo domain-containing protein 1 (Saccharomyces cerevisiae (strain ATCC 204508 / S288c) (Baker's yeast)) (P32657 whole entry, the tested form may be a part): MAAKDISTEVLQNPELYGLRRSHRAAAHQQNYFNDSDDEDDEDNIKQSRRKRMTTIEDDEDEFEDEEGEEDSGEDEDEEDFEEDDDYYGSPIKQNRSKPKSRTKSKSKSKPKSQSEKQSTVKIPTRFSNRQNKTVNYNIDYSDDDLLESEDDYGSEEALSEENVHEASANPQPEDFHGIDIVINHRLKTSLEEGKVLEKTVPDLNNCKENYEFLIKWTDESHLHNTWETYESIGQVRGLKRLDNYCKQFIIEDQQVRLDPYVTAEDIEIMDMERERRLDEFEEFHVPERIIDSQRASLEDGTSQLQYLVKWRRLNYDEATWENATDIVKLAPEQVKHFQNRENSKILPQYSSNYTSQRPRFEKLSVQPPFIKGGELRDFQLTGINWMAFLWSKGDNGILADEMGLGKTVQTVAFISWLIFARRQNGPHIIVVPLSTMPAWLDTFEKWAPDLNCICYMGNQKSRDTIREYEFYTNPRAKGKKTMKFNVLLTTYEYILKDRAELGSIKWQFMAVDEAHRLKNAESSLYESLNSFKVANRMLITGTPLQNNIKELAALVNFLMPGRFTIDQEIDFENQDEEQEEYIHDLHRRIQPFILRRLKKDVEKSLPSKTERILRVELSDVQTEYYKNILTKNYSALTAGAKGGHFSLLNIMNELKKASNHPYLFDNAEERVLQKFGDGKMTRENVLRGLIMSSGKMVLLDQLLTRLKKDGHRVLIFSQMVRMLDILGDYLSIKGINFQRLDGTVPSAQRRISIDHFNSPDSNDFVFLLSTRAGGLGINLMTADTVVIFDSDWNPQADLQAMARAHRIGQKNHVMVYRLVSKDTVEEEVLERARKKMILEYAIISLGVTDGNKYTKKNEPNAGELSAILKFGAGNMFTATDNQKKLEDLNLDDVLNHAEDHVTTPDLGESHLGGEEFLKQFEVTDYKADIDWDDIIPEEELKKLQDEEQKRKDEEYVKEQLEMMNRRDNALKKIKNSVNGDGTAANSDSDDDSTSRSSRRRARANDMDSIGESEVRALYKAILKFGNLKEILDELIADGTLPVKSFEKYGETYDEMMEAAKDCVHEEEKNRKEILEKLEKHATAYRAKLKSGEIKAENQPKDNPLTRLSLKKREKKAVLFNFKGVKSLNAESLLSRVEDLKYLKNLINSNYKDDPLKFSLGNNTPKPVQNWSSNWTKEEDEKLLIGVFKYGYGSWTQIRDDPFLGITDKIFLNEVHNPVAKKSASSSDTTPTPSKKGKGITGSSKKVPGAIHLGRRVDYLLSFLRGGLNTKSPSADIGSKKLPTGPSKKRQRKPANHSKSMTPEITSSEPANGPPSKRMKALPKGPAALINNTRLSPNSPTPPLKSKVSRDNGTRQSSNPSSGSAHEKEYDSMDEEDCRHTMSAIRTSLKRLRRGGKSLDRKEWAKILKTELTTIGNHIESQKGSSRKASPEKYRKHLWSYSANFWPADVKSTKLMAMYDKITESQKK
# Sequence of Sialic acid-binding Ig-like lectin 9 (Homo sapiens) (Q9Y336 whole entry): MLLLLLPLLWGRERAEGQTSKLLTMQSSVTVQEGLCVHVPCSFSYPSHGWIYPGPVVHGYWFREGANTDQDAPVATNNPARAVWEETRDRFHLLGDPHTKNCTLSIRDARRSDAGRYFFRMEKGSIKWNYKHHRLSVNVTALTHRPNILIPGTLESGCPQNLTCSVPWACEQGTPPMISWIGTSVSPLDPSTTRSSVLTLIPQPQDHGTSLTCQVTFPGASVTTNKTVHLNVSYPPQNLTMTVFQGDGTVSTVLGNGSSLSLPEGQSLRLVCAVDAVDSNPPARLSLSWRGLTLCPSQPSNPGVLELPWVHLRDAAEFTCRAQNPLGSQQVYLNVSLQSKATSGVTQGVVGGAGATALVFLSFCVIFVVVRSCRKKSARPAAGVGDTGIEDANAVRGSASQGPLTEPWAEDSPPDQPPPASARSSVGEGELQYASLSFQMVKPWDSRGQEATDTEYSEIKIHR
# Sequence of Protein translocase subunit SecA (Escherichia coli (strain K12)) (P10408 whole entry): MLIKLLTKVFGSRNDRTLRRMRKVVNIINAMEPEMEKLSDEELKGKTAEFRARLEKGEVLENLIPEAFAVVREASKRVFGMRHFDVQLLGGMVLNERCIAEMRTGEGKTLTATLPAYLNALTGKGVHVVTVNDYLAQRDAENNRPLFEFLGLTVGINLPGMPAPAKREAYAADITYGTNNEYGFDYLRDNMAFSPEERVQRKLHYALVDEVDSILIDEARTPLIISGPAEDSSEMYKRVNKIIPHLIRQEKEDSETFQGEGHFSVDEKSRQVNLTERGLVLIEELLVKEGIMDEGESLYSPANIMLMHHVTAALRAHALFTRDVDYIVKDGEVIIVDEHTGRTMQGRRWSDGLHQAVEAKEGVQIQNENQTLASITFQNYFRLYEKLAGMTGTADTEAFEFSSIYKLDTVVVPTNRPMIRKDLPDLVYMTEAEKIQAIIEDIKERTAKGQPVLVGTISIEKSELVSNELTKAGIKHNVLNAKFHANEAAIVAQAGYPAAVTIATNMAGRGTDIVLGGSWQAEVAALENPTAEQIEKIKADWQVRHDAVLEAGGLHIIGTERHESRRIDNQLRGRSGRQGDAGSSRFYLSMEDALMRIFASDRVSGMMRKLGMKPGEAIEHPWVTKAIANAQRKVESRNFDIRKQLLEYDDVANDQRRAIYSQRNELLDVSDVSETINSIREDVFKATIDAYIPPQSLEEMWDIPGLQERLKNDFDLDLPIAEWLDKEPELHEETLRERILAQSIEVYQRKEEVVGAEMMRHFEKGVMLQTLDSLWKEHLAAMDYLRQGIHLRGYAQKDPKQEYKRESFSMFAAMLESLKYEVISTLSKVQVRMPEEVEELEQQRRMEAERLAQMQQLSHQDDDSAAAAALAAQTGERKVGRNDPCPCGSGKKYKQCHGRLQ
structure (smiles),measurement,setting,value
O=C1OCCCN1Cc1nc(-c2ccc(N3CCCCC3)cc2)no1,Percent Effect,[1],-1.59%
CC(C)(C)c1noc(CCCC(=O)N2CCNC(=O)CC2)n1,Percent Effect,[1],-2.76%
CCc1nc(CN2CCN(C(=O)C3CCCCC3)CC2)cs1,Percent Effect,[2],-3.52%
same,Percent Effect,[3],17.9%
same,Percent Effect,[4],-8.26%
same,Percent Effect,[5],7.23%
same,Percent Effect,[6],1.64%
same,Percent Effect,[7],8.28%
same,Percent Effect,[8],12%
same,Percent Effect,[9],5.26%
same,Percent Effect,[10],20.5%
same,Percent Effect,[11],-7.32%
CC(C)N(Cc1cccc(F)c1)Cc1nc2c(cnn2C)c(=O)[nH]1,Percent Effect,[2],-1.46%
same,Percent Effect,[3],7.69%
same,Percent Effect,[4],6.74%
same,Percent Effect,[5],0.469%
same,Percent Effect,[6],3.28%
same,Percent Effect,[7],1.79%
same,Percent Effect,[8],5.6%
same,Percent Effect,[9],3.35%
same,Percent Effect,[10],13.2%
same,Percent Effect,[11],-4.1%
COc1cccc2c1OCC(C(=O)N1CCC(N3CCOC3=O)CC1)C2 (stereo not given),Percent Effect,[2],-6.75%
same,Percent Effect,[3],13.5%
same,Percent Effect,[4],15.6%
same,Percent Effect,[5],4.95%
same,Percent Effect,[6],10.8%
same,Percent Effect,[7],9.59%
same,Percent Effect,[8],8.78%
same,Percent Effect,[9],9.04%
same,Percent Effect,[10],12.2%
same,Percent Effect,[11],-5.88%
CN(CCCOc1ccccc1Cl)C(=O)CN1C[C@@H]2CC[C@H](CC1=O)N2,Percent Effect,[1],10.1%
Fc1cccnc1CN1CCCCC1c1ccn2ccnc2n1 (stereo not given),Percent Effect,[2],-5.06%
same,Percent Effect,[3],22.7%
same,Percent Effect,[4],-2.65%
same,Percent Effect,[5],1.77%
same,Percent Effect,[6],-1.33%
same,Percent Effect,[7],11.8%
same,Percent Effect,[8],14%
same,Percent Effect,[9],8.47%
same,Percent Effect,[10],22.5%
same,Percent Effect,[11],-27.9%
COCC1CC2(CCN(Cc3ccc(OC)cc3)CC2)CN1C(C)C (stereo not given),Percent Effect,[2],-6.15%
same,Percent Effect,[3],-9.09%
same,Percent Effect,[4],-0.064%
same,Percent Effect,[5],-1.66%
same,Percent Effect,[6],-4.05%
same,Percent Effect,[7],0.0883%
same,Percent Effect,[8],-19.4%
same,Percent Effect,[9],0.526%
same,Percent Effect,[10],2.56%
same,Percent Effect,[11],1.65%
N#Cc1ccccc1C(=O)N1C[C@H](CO)C[C@H](CN2CCCC2)C1,Percent Effect,[2],-4.41%
same,Percent Effect,[3],-54%
same,Percent Effect,[4],7.55%
same,Percent Effect,[5],6.69%
same,Percent Effect,[6],16.4%
same,Percent Effect,[7],5.65%
same,Percent Effect,[8],-3.94%
same,Percent Effect,[9],2.66%
same,Percent Effect,[10],9.76%
same,Percent Effect,[11],-1.92%
N#Cc1cccc(N2CC3(CCN(C(=O)c4cccnc4)C3)CC2=O)c1 (stereo not given),Percent Effect,[2],-6.73%
same,Percent Effect,[3],9.09%
same,Percent Effect,[4],-3.3%
same,Percent Effect,[5],-4.58%
same,Percent Effect,[6],-3.64%
same,Percent Effect,[7],12.6%
same,Percent Effect,[8],-1.73%
same,Percent Effect,[9],3.68%
same,Percent Effect,[10],15.4%
same,Percent Effect,[11],-3.29%
Cc1ncoc1C(=O)N1CCn2c(COCC3CC3)cnc2C1C (stereo not given),Percent Effect,[2],-6.41%
same,Percent Effect,[3],9.09%
same,Percent Effect,[4],-3.19%
same,Percent Effect,[5],0.487%
same,Percent Effect,[6],-0.81%
same,Percent Effect,[7],10.2%
same,Percent Effect,[8],-4.92%
same,Percent Effect,[9],7.89%
same,Percent Effect,[10],12.8%
same,Percent Effect,[11],-2.4%
O=C(c1cc(C2CC2)nc2onc(-c3ccccc3)c12)N1CC(O)C1,Percent Effect,[1],2.65%
CN(CCOc1ccc(C#N)cc1)CC1CC1,Percent Effect,[1],22.9%
Cc1cnc(C(NC(=O)NCc2nc(C3CC3)no2)C2CC2)s1 (stereo not given),Percent Effect,[1],0.145%
CS(=O)(=O)c1ccc(CN2C[C@H]3CC[C@@H]2CN(c2ncccn2)C3)cc1,Percent Effect,[1],9.64%
CCC(O)CN1CCN(C(=O)CCSC)CC1 (stereo not given),Percent Effect,[1],-2.43%
CCC(CNC(=O)c1cccc(S(=O)(=O)NC)c1)N1CCCC1 (stereo not given),Percent Effect,[1],0.599%
CCN(Cc1nccn1C)C1CCN(c2ccccc2)C1=O (stereo not given),Percent Effect,[1],-7.13%
O=C(CN1CCC(c2nnc(C(F)(F)F)o2)CC1)Nc1cccnc1,Percent Effect,[1],-5.12%
Cc1cccc(C(C)C)c1NC(=O)CN(C)C(C)c1nccs1 (stereo not given),Percent Effect,[1],-7.09%
Cn1cc(NC(=O)N2CCCC2c2cccnc2)ccc1=O (stereo not given),Percent Effect,[1],42.2%
N#CCCn1cnc2c(Br)cccc2c1=O,Percent Effect,[1],-5.95%
CCSc1cc(C(=O)N(Cc2cnn(C)c2)C(C)C)ccn1,Percent Effect,[1],1.44%
Cc1noc(CN(C)c2ccccc2)n1,Percent Effect,[1],5.44%
CSc1ccc(OCCN2CCNC(=O)CC2)cc1,Percent Effect,[1],9.33%
Cn1ncnc1NCc1ccc(Br)cc1,Percent Effect,[1],6.33%
CCCN(CCO)S(=O)(=O)c1ccc2[nH]c(=O)[nH]c2c1,Percent Effect,[1],-3.64%
CNC(=O)C1CCCN(C(=O)c2cncs2)C1 (stereo not given),Percent Effect,[1],4.55%
